Test results taken from PMC4336329 (PLoS ONE, 2015).
Screen size: about 310,000 compounds; about 14,000 (4.5%) showed an effect of 50% or more. The effect is printed as a negative number. What follows is part of a selection rich in strong results, with near analogues and random picks from the rest.

molecular target: human ether-à-go-go-related gene (hERG) potassium channel (human, UniProt Q12809); assay: primary screen, population patch clamp on CHO cells stably expressing hERG; higher = less effect of the substance
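Note: peak tail current of the secondary pulse compared with the same well before compound.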

human ether-à-go-go-related gene (hERG) potassium channel, sequence (Q12809 whole entry, looked up): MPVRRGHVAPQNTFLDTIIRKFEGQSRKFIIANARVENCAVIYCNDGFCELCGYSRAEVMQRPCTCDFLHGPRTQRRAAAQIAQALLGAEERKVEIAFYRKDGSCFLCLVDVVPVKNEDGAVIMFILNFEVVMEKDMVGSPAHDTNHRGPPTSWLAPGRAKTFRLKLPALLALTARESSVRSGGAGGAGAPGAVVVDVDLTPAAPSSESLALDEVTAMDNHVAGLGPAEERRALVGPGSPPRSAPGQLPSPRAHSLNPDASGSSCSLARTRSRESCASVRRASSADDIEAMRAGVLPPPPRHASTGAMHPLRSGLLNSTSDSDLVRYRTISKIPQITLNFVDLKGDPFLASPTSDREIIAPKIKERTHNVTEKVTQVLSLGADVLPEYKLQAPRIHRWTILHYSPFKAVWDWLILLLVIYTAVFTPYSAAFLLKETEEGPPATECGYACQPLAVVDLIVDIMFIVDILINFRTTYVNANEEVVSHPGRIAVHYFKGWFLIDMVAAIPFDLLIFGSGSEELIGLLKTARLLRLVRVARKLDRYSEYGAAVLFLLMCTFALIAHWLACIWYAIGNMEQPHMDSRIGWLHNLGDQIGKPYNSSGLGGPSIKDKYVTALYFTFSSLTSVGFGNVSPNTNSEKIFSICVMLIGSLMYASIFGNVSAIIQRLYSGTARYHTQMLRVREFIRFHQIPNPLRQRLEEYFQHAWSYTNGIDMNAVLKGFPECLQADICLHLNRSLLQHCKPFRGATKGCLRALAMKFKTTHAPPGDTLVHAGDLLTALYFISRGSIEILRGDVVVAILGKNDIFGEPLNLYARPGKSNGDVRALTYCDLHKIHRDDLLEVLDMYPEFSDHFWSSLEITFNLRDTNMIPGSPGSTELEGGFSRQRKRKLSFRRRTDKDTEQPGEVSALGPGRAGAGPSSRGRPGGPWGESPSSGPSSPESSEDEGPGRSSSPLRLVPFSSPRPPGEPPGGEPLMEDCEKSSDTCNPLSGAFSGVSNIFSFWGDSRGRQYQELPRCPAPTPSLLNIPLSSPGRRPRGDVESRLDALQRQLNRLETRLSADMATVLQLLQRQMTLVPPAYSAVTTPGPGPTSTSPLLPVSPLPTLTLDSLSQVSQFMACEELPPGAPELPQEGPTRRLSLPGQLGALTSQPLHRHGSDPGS

Point of comparison: `CCCc1nc2oc3cc(OC)ccc3c(=O)c2c(=O)n1CCc1ccccc1`, “hERG current change (%, negative = inhibition) at 10uM” value -38.3%. Against it:
- CC(C)C(=O)Nc1ccc(S(=O)(=O)N2CCC(c3nc4ccccc4[nH]3)CC2)cc1 — lower, -42.7%
- CC1=CCC(C(=O)O)C(C(=O)Nc2ccc(-c3nc4ccc(C)cc4s3)cc2)C1 (centres unmarked) — higher, 7.8%
- COc1ccccc1Oc1ccccc1[N+](=O)[O-] — higher, 5.95%
- O=C(NNC(=O)c1ccc(Cl)c([N+](=O)[O-])c1)c1ccncc1 — higher, 13.2%
- COc1cc(/C=C2/C(=O)N(c3ccc([N+](=O)[O-])cc3)N=C2N2CCOCC2)ccc1O — lower, -42.2%
- COC(=O)Cn1c2ccc(Cl)cc2c2nc(C)sc21 — higher, 5.43%
- Cc1nc2c3cc(F)ccc3n(Cc3ccc(F)cc3)c2s1 — higher, 13.8%
- Cc1nc2c3cc(F)ccc3n(Cc3ccccc3)c2s1 — higher, 4.24%
- CCN(CC)CCn1c2ccc(F)cc2c2nc(C)sc21.Cl — lower, -54.3%
- CCN(CC)CCn1c2ccccc2c2nc(C)sc21 — higher, -30.6%
- CCN(CC)CCn1c2ccc(Cl)cc2c2nc(C)sc21.Cl — lower, -68.2%
- COc1ccc(-n2ccc(=O)c3c2CCCC3=O)cc1 — higher, 13.5%
- CCn1cc(C(=O)O)c(=O)c2cnc(N3CCN(C(=S)Nc4ccccc4Cl)CC3)nc21 — higher, -4.66%
- N#Cc1ccc(Cl)cc1NC(=O)COC(=O)[C@H](CCC(N)=O)NC(=O)c1ccc(F)cc1 — higher, 1.75%
- Cc1ccc2c(c1)C(C)CC(C)(C)N2C(=O)CN1CCN(C)CC1.O=C(O)C(=O)O (centres unmarked) — higher, -23.6%
- C/C=C(\C)C(=O)NCCN1C2=NC[C@@H](C)N2C[C@H]1Cc1ccc(O)cc1 — higher, 12.9%
- COc1ccc(C[C@H]2CN3C(=NC[C@H]3C)N2CCNC(=O)c2ccc(C)c(Br)c2)cc1 — lower, -72%
- C/C=C(\C)C(=O)NCCN1C2=NC[C@@H](C)N2C[C@@H]1Cc1ccc(OC)cc1 — higher, 0.0958%
- Cc1ccc(C(=O)NCCN2C3=NC[C@H](C(C)C)N3C[C@H]2Cc2ccc(O)cc2)cc1Br — higher, -26.3%
- COc1ccc(C[C@H]2CN3C(=NC[C@@H]3C(C)C)N2CCNC(=O)c2ccc(C)c(Br)c2)cc1 — lower, -79%
- COc1ccc(C[C@@H]2CN3C(=NC[C@@H]3C)N2CCNC(=O)c2ccc(C)c(Br)c2)cc1 — lower, -71.4%
- CCc1nc(-c2ccccc2)cc(=O)[nH]1 — higher, -6.29%
- CCOC(=O)c1cc(NC(=O)c2ccc(C)cc2)c(=O)oc1C(F)(F)F — higher, -2.5%
- O=C(CSCc1ccccc1)Nc1ccc(S(=O)(=O)N2CCOCC2)cc1 — higher, -17.7%
- Cc1cc(C(=O)N/N=C/c2ccc(-c3cccc(Br)c3)o2)n[nH]1 — higher, 12.4%
- NS(=O)(=O)c1ccc(CNC(=O)CC23CC4CC(CC(C4)C2)C3)cc1 — higher, -5.69%
- Cc1nn(C)c(C)c1NC(=O)CSc1nnc(C)n1-c1ccccc1 — higher, -0.523%
- Cc1cc(NC(=O)CSc2nnc3c(C)cc4cc(C)c(C)cc4n23)no1 — higher, 20%
- O=C1CNC(=O)/C1=C/c1ccc(Br)cc1 — higher, 16.7%
- CN1/C(=C/C(=O)c2nc(S(C)(=O)=O)ncc2Cl)C(C)(C)c2ccccc21 — higher, -29.9%
- CCN(CC)CCn1c2c(c(SCC(=O)Nc3ccc(C(C)C)cc3)nc1=O)CCCC2 — lower, -68.3%
- CCN(CC)CCn1c2c(c(SCC(=O)Nc3ccc(C(C)C)cc3)nc1=O)CCC2 — lower, -56.9%
- O=C(COC(=O)c1ccc(NS(=O)(=O)c2ccc3c(c2)OCCO3)cc1)NC1CC1 — higher, -1.56%
- COc1cc(OC)c(C2=NOC(C(=O)O)C2)cc1Cl (centres unmarked) — higher, 5.14%
- CC(C)(C)c1ccc(SCCc2ccncc2)cc1 — higher, 3.48%
- COC(=O)C1=C(c2ccc(F)cc2OCc2ccccc2)C[C@@H]2CC[C@H]1N2C(=O)NCc1cccc(OC)c1 — higher, 2.72%
- COc1ccc(-c2cc(C(=O)Nc3c(C)n(C)n(-c4ccccc4)c3=O)no2)cc1 — higher, 6.42%
- COc1ccc(N=c2cc(-c3ccc(OC)cc3)oc3ccccc23)cc1 — higher, 4.41%
- CCc1ccc2oc(-c3ccc(OC)cc3)cc(=[NH+]c3cccc(C(=O)O)c3)c2c1.F[B-](F)(F)F — higher, 5%
- COc1ccc(-c2cc(=Nc3ccc(C)cc3)c3ccccc3o2)cc1 — higher, 5.87%
- CCc1ccc2oc(-c3ccc(OC)cc3)cc(=[NH+]c3c(C)n(C)n(-c4ccccc4)c3=O)c2c1.F[B-](F)(F)F — lower, -71.7%
- COc1ccc(-c2cc(=Nc3c(C)n(C)n(-c4ccccc4)c3=O)c3ccccc3o2)cc1 — lower, -68.1%
- COc1ccc(CCNC(=S)NCCc2ccc(OC)c(OC)c2)cc1OC — higher, 5.11%
- Cc1ccn2cc(CSc3ccccc3N)nc2c1 — higher, -29.1%
- CCN(CC)c1ccc(NC(=O)CCc2nnc3ccc(N4CCCCC4)nn23)c(C)c1 — higher, -12.8%
- CCCCC/C(=N/O)c1c(C)[nH]c2ccccc12 — higher, 4.53%
- Cc1ccc(N(CC(O)CON=C2c3ccccc3-c3ccccc32)S(C)(=O)=O)cc1 (centres unmarked) — higher, 15.5%
- Cc1ccc(C)c(S(=O)(=O)N2CCCC2CNC(=O)C(=O)NCCc2ccco2)c1 (centres unmarked) — higher, -21.2%
- O=C(NCC1CCCN1S(=O)(=O)c1cccs1)c1cccc([N+](=O)[O-])c1 (centres unmarked) — higher, -24.5%
- Cc1ccc(S(=O)(=O)N2CCCC2CNC(=O)c2ccccc2)cc1 (centres unmarked) — higher, -9.34%
- Cc1ccc(S(=O)(=O)N2CCCC2CNC(=O)c2ccc(F)c(F)c2)cc1 (centres unmarked) — lower, -52.5%
- Cc1ccc(C)c(S(=O)(=O)N2CCCC2CNC(=O)c2ccc([N+](=O)[O-])cc2)c1 (centres unmarked) — lower, -81.8%
- Cc1ccc(C)c(S(=O)(=O)N2CCCC2CNC(=O)C(=O)NCc2ccco2)c1 (centres unmarked) — lower, -54.2%
- Cc1ccc(C)c(S(=O)(=O)N2CCCC2CNC(=O)C(=O)NC2CC2)c1 (centres unmarked) — higher, -0.659%
- O=C(NCC1CCCN1S(=O)(=O)c1cccs1)c1ccc([N+](=O)[O-])cc1 (centres unmarked) — lower, -55.2%
- Cc1ccc(C(=O)NCC2CCCN2S(=O)(=O)c2ccc(C)cc2)cc1 (centres unmarked) — higher, -33.8%
- Cc1ccc(C)c(S(=O)(=O)N2CCCCC2CCNC(=O)C(=O)NCc2ccco2)c1 (centres unmarked) — higher, -21.8%
- O=C(NCC1CCCN1S(=O)(=O)c1cccs1)c1ccccc1 (centres unmarked) — higher, 16.5%
- Cc1ccc(C)c(S(=O)(=O)N2CCCC2CNC(=O)C(=O)NCC2CCCO2)c1 (centres unmarked) — higher, -15.5%
- COc1ccc(C(CNC(=O)C(CC(C)C)NS(=O)(=O)c2ccc(C)cc2)N2CCOCC2)cc1 (centres unmarked) — higher, -3.25%
- Oc1c(C=NCc2ccncc2)sc2ccccc12 — lower, -38.4%
- CCCCn1c(N)c(N(CCC(C)C)C(=O)c2cccc(-n3cnnn3)c2)c(=O)[nH]c1=O — higher, -7.92%
- CCc1ccc(CN(C)C(=O)CC2C(=O)NCCN2Cc2ccoc2)cc1 (centres unmarked) — higher, 4.18%
- COc1ccc(Cl)cc1NC(=O)C1CCN(S(C)(=O)=O)CC1 — higher, 3.72%
- CCOc1ccccc1/C=C/c1onc(C)c1S(=O)(=O)N1CCC(C(=O)N(CC)CC)CC1 — higher, -3.33%
- O=C(NCc1cccnc1)c1ccc(NC(=O)c2ccc([N+](=O)[O-])cc2)cc1 — higher, 9.09%
- CCOC(=O)Cc1cc(=O)n2[nH]c(-c3ccc(Cl)cc3)cc2n1 — higher, -20.4%
- COc1ccc(-n2c(=O)c(NC(=O)c3ccccc3)c3n(c2=S)CCCCC3)cc1 — higher, -3.03%
- CC(=O)c1ccc(NC(=O)CO/N=C(\C)c2cccs2)cc1 — higher, -8.22%
- O=C(Nc1ccccn1)c1ccc2c(c1)S(=O)(=O)c1ccccc1C2=O — higher, 6.46%
- CCCCCn1cnnc1SCC(=O)c1ccc2c(c1)OCO2 — higher, -27.9%
- Cc1nc2c3ccccc3nc(SCC(=O)c3ccc(Cl)cc3)n2n1 — higher, 2.48%
- COC(=O)C1=C(C(=O)OC)[C@@H]2N(Cc3ccccc3)c3ccccc3[C@@]23C[C@@H](C(=O)OC)N(C(=O)NC2CCCCC2)C3=N1 — higher, -12.1%
- CCN1CCN(Cc2nc3ccc([N+](=O)[O-])cc3c(=O)n2-c2ccc(OC)cc2OC)CC1 — lower, -52%
- COc1ccc(-n2c(CN3CCC(C(N)=O)CC3)nc3ccc([N+](=O)[O-])cc3c2=O)c(OC)c1 — higher, -3.9%
- CCOC(=O)C1CCCN(Cc2nc3ccc([N+](=O)[O-])cc3c(=O)n2-c2ccc(OC)cc2OC)C1 (centres unmarked) — higher, -28.9%
- COc1ccc(-n2c(CN3CCN(c4ccccc4)CC3)nc3ccc([N+](=O)[O-])cc3c2=O)c(OC)c1 — higher, -10.8%
- COc1ccc(-n2c(CN3CCOCC3)nc3ccc([N+](=O)[O-])cc3c2=O)c(OC)c1 — higher, -3.17%
- COc1cccc(-n2c(CN3CCN(c4ccccn4)CC3)nc3ccc([N+](=O)[O-])cc3c2=O)c1 — lower, -40%
- CCOC(=O)C1CCN(Cc2nc3ccc([N+](=O)[O-])cc3c(=O)n2-c2ccc(OC)cc2OC)CC1 — lower, -53.8%
- COc1ccc(-n2c(CN3CCN(c4ccccn4)CC3)nc3ccc([N+](=O)[O-])cc3c2=O)c(OC)c1 — lower, -55.5%
- COc1ccc(-n2c(CN3CCC(C)CC3)nc3ccc([N+](=O)[O-])cc3c2=O)c(OC)c1 — higher, 4.93%
- COc1ccc(-n2c(CN3CCN(c4ccc(F)cc4)CC3)nc3ccc([N+](=O)[O-])cc3c2=O)c(OC)c1 — lower, -44.6%
- COc1ccc(-n2c(CN3CCN(Cc4ccccc4)CC3)nc3ccc([N+](=O)[O-])cc3c2=O)c(OC)c1 — lower, -51.1%
- COc1ccc(-n2c(CN3CCN(C)CC3)nc3ccc([N+](=O)[O-])cc3c2=O)c(OC)c1 — lower, -38.4%
